# From paper PMC12431657, “Discovery and mechanistic insights of dibenzoylmethane as a broad spectrum inhibitor of coronavirus” (PLOS Pathogens, 2025)
# Read-outs that look alike come from different tables or passages of the source. The whole screen tested about 3,300 compounds, of which about 95 (3%) showed an effect of 50% or more. What follows is part of a selection rich in strong results, with near analogues and random picks from the rest.
# System: HCoV-229E
# Design: species or system Huh-7; HTS, protection from HCoV-229E induced cell death, luminescent cell viability (CellCounting-Lite 2.0), inhibition rate
# Conditions: 24 h post infection, 1 h compound pre-incubation, 10 µM, inhibitor
smiles,measurement,setting,value
O=C(O)C(O)Cc1ccccc1 (racemic) [DL-3-Phenyllactic acid],229E Inhibition rate,,22.4%
C/C=C(/C)C(=O)O[C@@H]1c2c(ccc3ccc(=O)oc23)OC(C)(C)[C@@H]1OC(=O)/C(C)=C\C [(-)-Anomalin],229E Inhibition rate,,51.7%
N[C@@H](Cc1ccc(O)c([N+](=O)[O-])c1)C(=O)O [3-Nitro-L-tyrosine],229E Inhibition rate,,8%
O=C(/C=C/c1ccc(O[C@@H]2O[C@H](CO)[C@@H](O)[C@H](O)[C@H]2O)cc1)c1ccc(O)cc1O [Isoliquiritin],229E Inhibition rate,,27.7%
CC1(C)C=Cc2c(ccc3c2OC[C@@H](c2ccc(O)cc2O)C3)O1 [Glabridin],229E Inhibition rate,,54.3%
C[C@@H]1O[C@@H](O[C@H]2[C@H](O)[C@@H](O)[C@H](OC[C@H]3O[C@@H](OC(=O)[C@]45CCC(C)(C)C[C@H]4C4=CC[C@@H]6[C@@]7(C)CC[C@H](O[C@@H]8OC[C@H](O)[C@H](O)[C@H]8O)[C@@](C)(CO)[C@@H]7CC[C@@]6(C)[C@]4(C)CC5)[C@H](O)[C@@H](O)[C@@H]3O)O[C@@H]2CO)[C@H](O)[C@H](O)[C@H]1O [Hederacoside D],229E Inhibition rate,"229E Inhibition rate, 24 h",40.4%
Cc1cc(O[C@@H]2O[C@H](CO)[C@@H](O)[C@H](O)[C@H]2O)c2c(c1)C(=O)c1cccc(O)c1C2=O [Chrysophanein],229E Inhibition rate,,51.1%
O=c1c(O[C@@H]2OC[C@@H](O)[C@H](O)[C@H]2O)c(-c2ccc(O)c(O)c2)oc2cc(O)cc(O)c12 [Reynoutrin],229E Inhibition rate,,19.1%
C/C=C(/C)C(=O)O[C@@H]1c2c(ccc3ccc(=O)oc23)OC(C)(C)[C@@H]1OC(C)=O [Pteryxin],229E Inhibition rate,,4.8%
O=c1cc(-c2ccc(O)c(O)c2)oc2cc(O)cc(O)c12 [Luteolin],229E Inhibition rate,,0%
COc1cc(-c2[o+]c3cc(O)cc(O)c3cc2O)cc(O)c1O [Petunidin (chloride)],229E Inhibition rate,,13.2%
C[C@@H]1CC[C@]2(C(=O)O[C@@H]3O[C@H](CO)[C@@H](O)[C@H](O)[C@H]3O)CC[C@]3(C)C(=CC[C@@H]4[C@@]5(C)C[C@@H](O)[C@H](O)[C@@](C)(CO)[C@@H]5CC[C@]43C)[C@@H]2[C@]1(C)O [Niga-ichigoside F1],229E Inhibition rate,,20.4%
C=C1C[C@@]23CC[C@H]4[C@@](C)(CCC[C@@]4(C)C(=O)O)[C@@H]2CC[C@@H]1C3 [Kaurenoic acid],229E Inhibition rate,,8.8%
Cc1cc(O)c2c(c1)C(=O)c1cccc(O[C@@H]3O[C@H](CO)[C@@H](O)[C@H](O)[C@H]3O)c1C2=O [Chrysophanol 8-O-glucoside],229E Inhibition rate,,8.4%
COc1ccc(-c2cc(=O)c3c(O)cc(O)cc3o2)cc1-c1c(O)cc(O)c2c(=O)cc(-c3ccc(O)cc3)oc12 [Bilobetin],229E Inhibition rate,,22.4%
Cc1cc(C(=O)O)ccc1O [4-Hydroxy-3-methylbenzoic acid],229E Inhibition rate,,61.9%
CCCCCCCCC[C@H](O)CC(=O)CCc1ccc(O)c(OC)c1 [10-Gingerol],229E Inhibition rate,,32.3%
C=C1CC[C@H]2O[C@]2(C)CC[C@@H]2[C@@H]1CC2(C)C [Caryophyllene oxide],229E Inhibition rate,,16.3%
O=C(/C=C/c1ccc(O)cc1)c1ccc(O[C@@H]2O[C@H](CO)[C@@H](O)[C@H](O)[C@H]2O)cc1O [Neoisoliquiritin],229E Inhibition rate,,24.9%
C[C@@H]1CC[C@]2(C(=O)O[C@@H]3O[C@H](CO)[C@@H](O)[C@H](O)[C@H]3O)CC[C@]3(C)C(=CC[C@@H]4[C@@]5(C)CC[C@H](O)[C@](C)(C(=O)O)[C@@H]5CC[C@]43C)[C@@H]2[C@]1(C)O [Ilexsaponin A],229E Inhibition rate,,58.5%
O=c1ccc2cc(O)c(O)cc2o1 [Esculetin],229E Inhibition rate,,35.1%
CC1=C\[C@@H](O)CC(=O)Cc2nc(co2)C(=O)N2CCC=C2C(=O)O[C@H](C(C)C)[C@H](C)/C=C/C(=O)NC\C=C\1 [Virginiamycin M1],229E Inhibition rate,,36.6%
O=C(O)C(O)Cc1cc2ccccc2[nH]1 (stereo not drawn) [Indolelactic acid],229E Inhibition rate,,16.7%
COc1cc2c(cc1O)CCN1Cc3c(ccc(OC)c3OC)C[C@@H]21 [Corypalmine],229E Inhibition rate,,8.4%
C[C@H](CC[C@@H](O[C@@H]1O[C@H](CO[C@@H]2O[C@H](CO)[C@@H](O)[C@H](O)[C@H]2O)[C@@H](O)[C@H](O)[C@H]1O[C@@H]1O[C@H](CO)[C@@H](O)[C@H](O)[C@H]1O)C(C)(C)O)[C@H]1CC[C@@]2(C)[C@@H]3CC=C4[C@@H](CC[C@H](O[C@@H]5O[C@H](CO[C@@H]6O[C@H](CO)[C@@H](O)[C@H](O)[C@H]6O)[C@@H](O)[C@H](O)[C@H]5O)C4(C)C)[C@]3(C)C(=O)C[C@]12C [11-oxo-mogroside V],229E Inhibition rate,,0%
C=C(C)[C@H](CC=C(C)C)Cc1c(O)cc(OC)c2c1O[C@H](c1ccc(O)cc1OC)CC2=O [(2S)-2'-Methoxykurarinone],229E Inhibition rate,,62.1%
C=C(C)[C@H](CC=C(C)C)Cc1c(O)cc(O)c2c1O[C@H](c1ccccc1O)CC2=O [Kushenol A],229E Inhibition rate,,10.8%
C[C@@H]1O[C@H]2O[C@H]3[C@@H](OC[C@H](O)[C@@H]3O)OC(=O)[C@]34CCC(C)(C)C[C@H]3C3=CC[C@@H]5[C@@]6(C)C[C@H](O)[C@H](O[C@@H]7O[C@H](CO)[C@@H](O)[C@H](O)[C@H]7O[C@@H]7OC[C@H](OC(=O)C[C@](C)(O)CC(=O)O[C@@H]1[C@@H](O[C@@H]1OC[C@@H](O)[C@H](O)[C@H]1O)[C@H]2O)[C@H](O)[C@H]7O)[C@@](C)(CO)[C@@H]6CC[C@@]5(C)[C@]3(C)C[C@H]4O [Tubeimoside II],229E Inhibition rate,,0.9%
